Source: PubChem BioAssay (several laboratories)
Only some compounds are listed: those with a hit (about 2.3% of all), similar ones and a draw of the others.
KKLEB tox: reduces viability of KKLEB cystic fibrosis airway cells; KKLEB CF airway cells viability, ATPlite luminescence, overnight; active compounds read low; cells stimulated with P. aeruginosa culture filtrate; activity change (cytotoxicity), % at 5 µM; actives 0.36% (n = 360,000);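 active means corrected activity change at or below -50% at 5 µM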
LGR2 inh: inhibitors of bursicon-induced Drosophila LGR2 receptor cAMP signaling; inhibition, % at 9.99 µM; HEK293 LGR2, CRE-luciferase, bursicon-stimulated, 4 h; actives 0.35% (n = 380,000);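 active means drop in luminescence signal, shown as inhibition above about 50% in the replicate tests, limit read from the data, passing the limit was not always enough; inconclusive means probably only some replicates passing the limit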;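 further: agonist challenge used bursicon conditioned medium at about half maximal strength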
HIF-2a block: HIF-2a inhibition; 786-0 RCC cells HIF-2a reporter, luciferase luminescence, overnight; inhibition, % at 18.8 µM; actives 0.72% (n = 360,000); AID 624352;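 active means inhibition of the luminescence signal of 40% or more relative to plate controls, in a single-dose primary screen at 18.75 µM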
hiPSC survival: increases survival of single human iPS cells | survival enhancement, % at 20 µM | hiPSC single-cell survival, ATPlite luminescence; 100% = ROCK inhibitor wells, 0% = DMSO | AID 602274 | actives 0.044% (n = 360,000); in the data active means survival enhancement above about 18%;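 further: cells exposed to compounds for 16 hours before the ATP read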
CF NFkB block: blocks PAF-induced NF-kB reporter in cystic fibrosis cells; KKLEB NF-kB-GFP reporter, GFP fluorescence overnight; inhibition, % at 5 µM; actives 0.86% (n = 360,000);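 active means at least 50% inhibition at 5 µM, scaled per plate between neutral and stimulator controls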;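 further: PAF is a Pseudomonas aeruginosa culture filtrate used as stimulus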
TWEAK Fn14 block: TWEAK-Fn14 signaling inhibition; inhibition, % at 10 µM; actives 2% (n = 360,000); AID 1159606; TWEAK-stimulated Fn14 reporter cells, luciferase luminescence, 8 h; in the data active means inhibition above about 50%
Numbers stand for hits; 0 = inactive; ? = inconclusive; - = no result shown.

SMILES | KKLEB tox | LGR2 inh | HIF-2a block | hiPSC survival | CF NFkB block | TWEAK Fn14 block
COc1ccc(NC(=O)c2sc3ncnc(N4CCN(c5ccccn5)CC4)c3c2C)cc1Cl | 0 | 0 | 0 | 0 | 0 | 75.8
Cc1ccccc1/C=C/C12NC(=O)CN1c1ccccc1C2(C)C (configuration not stated) | 0 | 0 | 0 | 0 | 0 | 56.5
Cn1cc(S(=O)(=O)Nc2ccc3c(c2)OCCO3)cn1 | 0 | 0 | 0 | 0 | 0 | 70
O=[N+]([O-])c1cc(C(F)(F)F)ccc1Sc1nccn1Cc1ccccc1 | 0 | - | 0 | 0 | 0 | 0
COc1ccc(S(=O)(=O)Nc2ccc3c(c2)C(=O)N([C@H](C)CO)C[C@H](C)[C@@H](CN(C)C(=O)Nc2ccc(F)cc2)OCCCC[C@@H](C)O3)cc1 | - | 0 | - | - | - | -
COc1ccc(S(=O)(=O)Nc2ccc3c(c2)C(=O)N([C@H](C)CO)C[C@H](C)[C@H](CN(C)C)OCCCC[C@H](C)O3)cc1 | - | 0 | - | - | - | -
CCc1ccc(-c2csc(NC(=O)C3=NN(c4ccccc4)C(=O)CC3)n2)cc1 | 0 | 0 | 0 | 0 | 0 | 74
Cc1[nH]c2ccccc2c1C(=O)C(=O)Nc1ccc2c(c1)OCCO2 | 0 | 0 | 0 | 0 | 0 | 0
C[C@@H]1CN([C@H](C)CO)C(=O)c2cccc(NC(=O)c3ccc(-c4nccs4)cc3)c2O[C@H]1CN(C)C(=O)NC1CCCCC1 | - | 0 | - | - | - | -
COc1cc(/C=C2\C(=O)ON=C2c2ccccc2)cc(Cl)c1O | 0 | 0 | 0 | 0 | 0 | 0
COc1ccc(CCn2c(=N)c(C(=O)NCc3ccco3)cc3c(=O)n4ccccc4nc32)cc1OC | 0 | 0 | 0 | 0 | 0 | 0
NS(=O)(=O)c1ccc(N/N=C/c2cn(-c3ccccc3)nc2-c2cccs2)c([N+](=O)[O-])c1 | -82 | 0 | 0 | 0 | 88 | 0
Cc1cc(C)c(-c2csc(NC(=O)C3=NN(c4ccccc4)C(=O)CC3)n2)c(C)c1 | 0 | 0 | 0 | 0 | 0 | 0
Cc1ccc2nc(NC(=O)c3ccccc3F)sc2c1 | 0 | 0 | 0 | 0 | 0 | 69
CC(=O)Nc1ccc2nc(C3CC3)n(Cc3ccc(Cl)cc3)c(=O)c2c1 | 0 | 0 | 0 | 0 | 0 | 0
CCOC(=O)c1c(NC(=S)N2CCOCC2)sc2c1CCN(C(=O)OCC)C2 | 0 | 63 | 0 | 0 | 0 | 0
C[C@H](CO)N1C[C@H](C)[C@@H](CN(C)C(=O)c2cnccn2)Oc2cc(Br)ccc2S1(=O)=O | - | 0 | - | - | - | -
CC[n+]1c(/C=C2\Sc3ccccc3N2C)ccc2cccc(C)c21 | 0 | 81.3 | 78.9 | 0 | 0 | 85.0
CC(C)NC(=O)NCC[C@@H]1CC[C@H](NC(=O)CCN2CCCCC2)[C@H](CO)O1 | - | 0 | - | - | - | -
COc1ccc(NC(=O)Nc2ccc3c(c2)[C@@H]2C[C@H](CC(=O)NCC4CC4)O[C@@H](CO)[C@@H]2O3)cc1 | - | 0 | - | - | - | -
CCOC(=O)C1CCN(C(=O)c2c(C)oc3c2C(=O)c2ccccc2C3=O)CC1 | 0 | 0 | 0 | 0 | 62.2 | 0
COC(=O)c1ccccc1S(=O)(=O)NNC(=O)Nc1ccccc1 | 0 | 58.1 | 0 | 0 | 0 | 68.8
CO[C@H]1CN(C)C(=O)c2cc(NC(C)=O)ccc2OC[C@@H](C)N(CCC(F)(F)F)C[C@@H]1C | - | 0 | - | - | - | -
O=C(Nc1nnc(SCC(=O)N2CCCc3ccccc32)s1)c1ccc2ccccc2c1 | -50.2 | 0 | 0 | 0 | 0 | 0
O=C(C1CCN(S(=O)(=O)c2cccc3cccnc23)CC1)N1CCN(c2ccc(Cl)cc2)CC1 | 0 | 0 | 0 | 0 | 0 | 51
SMILES | KKLEB tox | LGR2 inh | HIF-2a block | hiPSC survival | CF NFkB block | TWEAK Fn14 block
O=C(Nc1cccc2ccccc12)c1ccc([N+](=O)[O-])o1 | 0 | 0 | 0 | 0 | 83 | 0
CC12C(=O)N(c3nccs3)C(=O)C1(C)C1CCC2O1 (configuration not stated) | 0 | 0 | 0 | 0 | 0 | 0
O=C(Nc1ccc(CN2CCOCC2)cc1)c1ccc(Br)o1 | 0 | 0 | 0 | 0 | 0 | 0
COc1ccccc1N1CCN(C(=S)Nc2ccc3nc(N4CCOCC4)cc(C)c3c2)CC1 | 0 | 0 | 0 | 0 | 0 | 52
C[C@@H]1CN([C@H](C)CO)C(=O)Cc2cc(NC(=O)Nc3ccc4c(c3)OCO4)ccc2O[C@@H]1CN(C)Cc1ccc(Oc2ccccc2)cc1 | - | 0 | - | - | - | -
O=S(=O)(c1ccccc1)N1CCN(Cc2cccc(Cl)c2)CC1 | 0 | - | 0 | 0 | 0 | 79
CNC(=O)C[C@H]1CC[C@@H]2[C@H](COC[C@@H](O)CN2C(=O)Nc2cccc(OC)c2)O1 | - | 0 | - | - | - | -
COC(=O)c1ccc(-n2c(C)ccc2-c2ccccc2)cc1 | 0 | 0 | 0 | 0 | 0 | 0
NC(=O)c1ccc(NC(=O)CCC(=O)c2cccs2)cc1 | 0 | 0 | 0 | 62 | 0 | 0
COc1ccc(-c2nc(-c3ccc(NC(=O)c4ccncc4)cc3)no2)cc1OC | 0 | - | 0 | 0 | 0 | 94
COc1ccc(NC(=O)Nc2cccc3c2O[C@@H](CN(C)S(C)(=O)=O)[C@@H](C)CN([C@@H](C)CO)C3=O)cc1 | - | 0 | - | - | - | -
C[C@H]1CCCCO[C@@H](CN(C)CC2CCCCC2)[C@@H](C)CN([C@@H](C)CO)C(=O)c2cc(NS(=O)(=O)c3ccc(F)cc3)ccc2O1 | - | 0 | - | - | - | -
Cn1c(=NC(=O)CCl)sc2ccccc21 | -86 | 0 | 0 | 0 | 94 | 0
CN(C)CCC1(C2=CCCC2)CC/C(=C/c2ccc(Cl)cc2)C1=O (configuration not stated) | 0 | 69 | 0 | 0 | 0 | 0
CC(=O)Nc1ccc(-c2ccnc3c2CC(C)(C(=O)Nc2ccc(Cl)c(C(F)(F)F)c2)O3)cc1 (configuration not stated) | 0 | 0 | 0 | 0 | 0 | 0
Cc1cc(/C=C2/C(=O)NN(c3ccccc3)C2=O)c(C)n1-c1cccc(O)c1 | 0 | 0 | 0 | 0 | 0 | 91.7
COc1ccc2[nH]c(=O)c(CN(Cc3cccs3)S(=O)(=O)c3cccc4nsnc34)cc2c1 | -53 | - | 0 | 0 | 98 | 0
CCn1c2ccccc2c(=O)c2ccccc21 | 0 | 0 | 0 | 0 | 0 | 0
COc1ccccc1N1CCN(C(=O)c2[nH]c(C(F)(F)F)nc2-c2ccccc2)CC1 | 0 | 0 | 0 | 0 | 0 | 0
COc1ccc(/C=C/C(=O)c2ccc3c4c(cccc24)CC3)cc1OC | 0 | 0 | 0 | 0 | 0 | 52
Cc1ccc(NS(=O)(=O)c2cc(NC(=O)c3ccc4c(c3)NC(=O)CS4)ccc2C)c(C)c1 | 0 | 0 | 0 | 0 | 0 | 72.1
CC(=O)c1ccc(NC(=O)CN2CCOCC2)cc1 | 0 | 0 | 0 | 0 | 0 | 110
Cc1ccccc1NC(=S)NNC(=O)c1csc2c1CCC(C)C2 (configuration not stated) | 0 | 0 | 0 | 0 | 0 | 86.9
CO[C@@H]1CN(C)C(=O)c2ccc(NS(=O)(=O)c3ccc(Cl)cc3)cc2OC[C@@H](C)N(C(=O)Cc2cccnc2)C[C@H]1C | - | 0 | - | - | - | -
Cc1cc2oc(=O)cc(CN3CCN(c4ccccc4)CC3)c2cc1Cl | 0 | 0 | 0 | 0 | 0 | 0
COc1ccccc1-c1cc(C(F)(F)F)nc(N2CCCCC2)n1 | 0 | 0 | 0 | 0 | 0 | 0
C[C@@H]1CN([C@@H](C)CO)C(=O)c2cc(NS(=O)(=O)c3ccc(Cl)cc3)ccc2O[C@@H](C)CCCCO[C@@H]1CN(C)Cc1ccccc1 | - | 0 | - | - | - | -
Cc1ccc2c(c1)[nH]c1c(N3CCN(Cc4ccccc4)CC3)ncnc12 | 0 | - | 0 | 0 | 0 | 96
CCOC(=O)c1cnc(SC)nc1Oc1cccc(NS(=O)(=O)c2ccc(F)cc2)c1 | 0 | - | 0 | 0 | 0 | 0
